In PubChem BioAssay (NCATS):
Several values for one entry are separate records, joined by “and”; a condition that tells them apart may be missing. Equal entries are not always repeated. Inconclusive results are not listed. The source holds several records for some structures; these can differ, active in one and inactive in another. Activity calls are given as the source filed them. Unless noted, calls come from the whole dose curve; as a rule, active = well fitted curve in either direction with a large enough effect (not every such curve was filed as active); inconclusive = small, poorly fitted or top-dose-only effect, or another doubt; inactive = flat fitted curve, though single readings scatter.

Tests used:
[1] = AP1 Signaling Pathway (AID 357); details: ME-180 AP-1-bla reporter, EGF-induced, beta-lactamase ratio, 5 h;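 note: ME-180 reporter cells stimulated with EGF at its EC50 level; % is set by controls: 0 for no effect and ±100 for the full control effect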
Outline: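 Read-out was the 460nm/530nm emission ratio (excitation 405nm) after CCF4 loading for 2.5 hours at room temperature. Cells carried an AP-1-driven beta-lactamase reporter, were stimulated with EC50 EGF plus compound for 5 hours, and AC50 values came from titrations.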

[2] = molecular target: Cytochrome P450 1A2 (Homo sapiens) (UniProt P05177); experiment: p450-cyp1a2 (AID 410; calls by dose curve;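 note: -100% = full effect of reference inhibitor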)
Chain of Cytochrome P450 1A2 (Homo sapiens) (P05177 whole entry, looked up): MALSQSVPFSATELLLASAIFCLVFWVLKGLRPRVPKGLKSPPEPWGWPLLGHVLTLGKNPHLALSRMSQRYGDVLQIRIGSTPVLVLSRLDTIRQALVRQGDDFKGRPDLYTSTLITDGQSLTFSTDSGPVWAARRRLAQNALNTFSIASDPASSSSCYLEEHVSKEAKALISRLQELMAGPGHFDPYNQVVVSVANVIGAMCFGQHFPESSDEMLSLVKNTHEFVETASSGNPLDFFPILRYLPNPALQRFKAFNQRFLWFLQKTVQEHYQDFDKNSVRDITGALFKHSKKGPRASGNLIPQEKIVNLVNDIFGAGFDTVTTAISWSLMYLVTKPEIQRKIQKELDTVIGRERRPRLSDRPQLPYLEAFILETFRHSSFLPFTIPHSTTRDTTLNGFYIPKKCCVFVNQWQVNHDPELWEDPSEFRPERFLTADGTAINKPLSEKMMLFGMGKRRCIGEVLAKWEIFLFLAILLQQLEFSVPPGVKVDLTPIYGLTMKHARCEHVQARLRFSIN
Outline: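 Human CYP1A2 (20nM) demethylated Luciferin-ME at its Km (100uM) in 100mM KPO4. After 10 min compound preincubation, NADPH regeneration ran the reaction 60 min at room temperature. Luciferin was read by luminescence, normalized to 57 uM furafylline.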

[3] = NFAT Signaling Pathway (AID 444); details: Jurkat NFAT-bla M1, carbachol, beta-lactamase ratio, 5 h;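 note: carbachol stimulus at about its EC50 of 1 µM final; % is set by controls: 0 for no effect and ±100 for the full control effect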
Outline: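 Jurkat cells with NFAT-driven β-lactamase reporter and co-expressed M1 receptor, stimulated with carbachol (final 1 uM, ~EC50), compound titration, 5 h at 37 °C. CCF4 loaded 1 h at RT; 460/530 nm ratio gave %activity and AC50.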

[4] = Stat Signaling Pathway (AID 446); details: ME-180 SIE beta-lactamase reporter, IL-6 stimulated, 5 h;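 note: ME-180 cervical cancer cells given 40 pM IL-6 alongside compound; SIE-controlled beta-lactamase reporter measured as 460/530 nm FRET emission ratio; % is set by controls: 0 for no effect and ±100 for the full control effect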
Outline: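 Reporter line: ME-180 cervical carcinoma, SIE-beta-lactamase. Treatment: compound with 40 pM IL-6, 5 hrs, 37 C, in low-serum OPTI-MEM with 10 mM HEPES pH 7.3. Detection: 460/530 nm fluorescence.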

[5] = molecular target: Glucocorticoid receptor (Homo sapiens) (UniProt P04150); experiment: GR-GFP Redistribution (AID 450;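 active = compounds whose dose series gives a full or clear partial fitted curve of increased nuclear translocation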; note: potency is the fitted concentration of half-maximal effect); details: U2OS GR-GFP nuclear translocation, laser cytometry, 2 h
Chain of Glucocorticoid receptor (Homo sapiens) (P04150 whole entry, looked up, the tested form may be a part): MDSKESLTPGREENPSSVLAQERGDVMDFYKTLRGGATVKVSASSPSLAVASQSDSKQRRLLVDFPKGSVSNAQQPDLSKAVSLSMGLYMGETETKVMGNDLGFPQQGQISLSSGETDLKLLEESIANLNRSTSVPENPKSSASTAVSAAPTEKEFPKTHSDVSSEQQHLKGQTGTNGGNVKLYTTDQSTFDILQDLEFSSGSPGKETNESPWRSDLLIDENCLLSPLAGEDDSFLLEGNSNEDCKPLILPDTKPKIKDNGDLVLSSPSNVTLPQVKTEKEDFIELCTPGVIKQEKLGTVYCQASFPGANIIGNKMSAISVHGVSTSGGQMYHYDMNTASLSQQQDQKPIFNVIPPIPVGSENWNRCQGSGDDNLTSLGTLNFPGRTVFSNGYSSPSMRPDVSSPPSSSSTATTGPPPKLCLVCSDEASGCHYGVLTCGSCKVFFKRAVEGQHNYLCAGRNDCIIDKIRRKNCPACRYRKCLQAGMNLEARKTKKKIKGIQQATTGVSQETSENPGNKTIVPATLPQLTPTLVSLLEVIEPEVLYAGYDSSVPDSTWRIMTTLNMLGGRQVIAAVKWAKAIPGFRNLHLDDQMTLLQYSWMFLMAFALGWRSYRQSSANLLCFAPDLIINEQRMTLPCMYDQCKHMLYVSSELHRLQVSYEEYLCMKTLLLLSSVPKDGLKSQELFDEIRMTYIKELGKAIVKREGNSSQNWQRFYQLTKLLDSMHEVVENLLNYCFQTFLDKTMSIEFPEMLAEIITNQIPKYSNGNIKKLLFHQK

[6] = molecular target: Glucocorticoid receptor (Homo sapiens) (UniProt P04150); experiment: GR-EFC Redistribution (AID 451; calls by dose curve; note: potency is the fitted concentration of half-maximal effect); details: CHO-K1 GR-EFC translocation, beta-gal luminescence, 2 h
Outline: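 CHO-K1 cells expressing nuclear EA and GR-ED fragments of b-gal; compounds titrated up to 46 uM final, 2 h at 37 C. GR nuclear translocation read as complemented b-gal luminescence after 1 h RT detection.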

[7] = molecular target: Mitogen-activated protein kinase 10 (Mus musculus) (UniProt Q61831); experiment: JNK3 AlphaScreen Assay (AID 530);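 note: kinase came from lysate of stimulated human HepG2 cells; signal reports phosphorylation of biotinylated GST-cJun 1-79 at Ser73 with 10 µM ATP; % is set by controls: 0 for no effect and ±100 for the full control effect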
Outline: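 qHTS format: compounds tested as titrations against IL-1beta/TNF-alpha-activated HepG2 lysate JNK3 with biotin-GST-cJun substrate and 10 uM ATP at room temperature. Loss of anti-phospho-cJun AlphaScreen signal indicates inhibition.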

[8] = molecular target: 3',5'-cyclic-AMP phosphodiesterase 4B (Homo sapiens) (UniProt Q07343); experiment: qHTS Assay for Inhibitors of PDE-IV (AID 607; active = well fitted activation curve with a large enough effect in the main read-out, with a control signal flat, not every such curve was filed as active; note: potency is the fitted concentration of half-maximal effect)
Chain of 3',5'-cyclic-AMP phosphodiesterase 4B (Homo sapiens) (Q07343 whole entry, looked up): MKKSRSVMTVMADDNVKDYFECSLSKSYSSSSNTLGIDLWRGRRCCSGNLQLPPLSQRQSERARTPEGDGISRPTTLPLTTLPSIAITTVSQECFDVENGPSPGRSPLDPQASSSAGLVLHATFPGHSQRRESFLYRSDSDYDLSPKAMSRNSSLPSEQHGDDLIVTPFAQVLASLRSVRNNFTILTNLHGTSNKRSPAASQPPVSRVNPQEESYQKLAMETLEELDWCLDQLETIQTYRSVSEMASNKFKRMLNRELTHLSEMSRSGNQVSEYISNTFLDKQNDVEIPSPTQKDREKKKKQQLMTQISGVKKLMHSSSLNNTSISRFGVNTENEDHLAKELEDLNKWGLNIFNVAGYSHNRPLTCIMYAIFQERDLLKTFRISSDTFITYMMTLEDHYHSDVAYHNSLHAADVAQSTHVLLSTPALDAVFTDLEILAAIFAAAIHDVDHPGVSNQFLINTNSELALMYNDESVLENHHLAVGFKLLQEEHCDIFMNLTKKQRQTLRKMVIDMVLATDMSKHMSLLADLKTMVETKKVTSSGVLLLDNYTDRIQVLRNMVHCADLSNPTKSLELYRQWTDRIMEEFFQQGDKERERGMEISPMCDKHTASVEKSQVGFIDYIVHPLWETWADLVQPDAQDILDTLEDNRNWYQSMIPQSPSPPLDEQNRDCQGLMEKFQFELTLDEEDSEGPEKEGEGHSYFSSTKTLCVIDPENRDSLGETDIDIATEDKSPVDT
Outline: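 Cell-based read-out of cAMP via a modified cyclic nucleotide-gated channel and membrane potential dye (535/590 nm) in HEK293 cells expressing PDE4 endogenously. Compounds tested up to 22.9 uM final; 100 uM RO 20-1724 reference.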

[9] = molecular target: Guanine nucleotide-binding protein G(i) subunit alpha-1 (Homo sapiens) (UniProt P63096); experiment: qHTS Assay for Inhibitors of RGS12 GoLoco Motif Activity (Green Fluorophore) (AID 879; active = well fitted curve in the direction sought with a large enough effect; an effect the other way counts as inactive or inconclusive;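 note: 0% = labeled peptide with Gαi1 and full inhibition = labeled peptide alone without protein; negative values mean loss of peptide binding seen as reduced polarization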)
Chain of Guanine nucleotide-binding protein G(i) subunit alpha-1 (Homo sapiens) (P63096 whole entry, looked up): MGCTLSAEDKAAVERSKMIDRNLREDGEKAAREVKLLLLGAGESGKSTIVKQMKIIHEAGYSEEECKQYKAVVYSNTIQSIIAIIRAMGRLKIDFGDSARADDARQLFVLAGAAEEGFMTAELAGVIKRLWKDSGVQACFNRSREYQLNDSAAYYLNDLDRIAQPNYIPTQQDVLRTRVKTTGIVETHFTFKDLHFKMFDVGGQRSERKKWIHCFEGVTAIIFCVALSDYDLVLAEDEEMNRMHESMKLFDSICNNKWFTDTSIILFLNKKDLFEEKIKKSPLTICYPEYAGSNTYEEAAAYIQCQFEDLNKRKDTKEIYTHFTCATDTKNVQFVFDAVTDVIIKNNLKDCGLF
Outline: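 Fluorescence polarization assay: 50 nM Gαi1 with 10 nM FITC-labeled RGS12 GoLoco peptide in 10 mM Tris pH 7.5, 150 mM NaCl, 0.1 mM GDP, 0.05% NP40, 10 min at room temperature with compound.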

[10] = qHTS Assay for Identification of Small Molecule Antagonists for NFkB Signaling Pathway (AID 895; active = well fitted inhibition curve with a large enough effect in the signal ratio, with a control signal flat, not every such curve was filed as active; the % refers to the signal ratio; note: % is set by controls: 0 for no effect and ±100 for the full control effect)
Outline: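 ME-180 NFkB-bla cells (beta-lactamase under NFkB response element), plated overnight, treated with compound then 10 pM TNF alpha (about EC50) for 5 hrs at 37 C. LiveBLAzer FRET read at 460/530 nm emission, 405 nm excitation.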

[11] = qHTS Assay for Identification of Small Molecule Agonists for Thrombopoietin (TPO) Signaling Pathway (AID 917; active = well fitted curve in the direction sought with a large enough effect; an effect the other way counts as inactive or inconclusive; note: % is set by controls: 0 for no effect and ±100 for the full control effect)
Outline: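 IL-3-dependent murine pro-B Ba/F3 cells, stably transfected with human TPO receptor and GpIIb-promoter luciferase, are incubated 24 hrs at 37 C with test compound and 26 pM TPO; luciferase signal is read after 10 min at room temperature.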

[12] = molecular target: Muscarinic acetylcholine receptor M1 (Rattus norvegicus) (UniProt P08482); experiment: qHTS Assay for Antagonists of Acetylcholine Muscarinic M1 Receptor: Measurement of IP-One Response (AID 944; active = well fitted curve in the direction sought with a large enough effect; an effect the other way counts as inactive or inconclusive; note: nearly all actives have a fitted effect of over 75% in size)
Chain of Muscarinic acetylcholine receptor M1 (Rattus norvegicus) (P08482 whole entry, looked up): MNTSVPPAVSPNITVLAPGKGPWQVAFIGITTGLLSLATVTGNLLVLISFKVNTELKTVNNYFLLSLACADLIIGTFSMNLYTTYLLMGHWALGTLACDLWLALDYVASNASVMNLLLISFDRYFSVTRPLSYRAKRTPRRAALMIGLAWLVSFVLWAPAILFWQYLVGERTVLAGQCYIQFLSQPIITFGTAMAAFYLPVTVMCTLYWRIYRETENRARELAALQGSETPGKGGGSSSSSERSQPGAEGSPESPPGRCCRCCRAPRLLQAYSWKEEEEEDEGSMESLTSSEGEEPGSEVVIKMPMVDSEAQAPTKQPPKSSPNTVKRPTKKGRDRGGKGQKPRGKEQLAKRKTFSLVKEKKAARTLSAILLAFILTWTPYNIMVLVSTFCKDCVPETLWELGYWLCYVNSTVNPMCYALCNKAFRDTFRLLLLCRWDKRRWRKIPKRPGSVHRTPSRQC
Outline: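 CHO cells expressing rat M1 receptor, recovered overnight, were pre-incubated 10 min with compound, then stimulated 30 min with carbachol at EC80 (200 nM) in LiCl-containing buffer, pH 7.4. IP1 accumulation was read by HTRF (620/665 nm).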

[13] = molecular target: Pyruvate kinase (Leishmania mexicana) (UniProt Q27686); experiment: qHTS Validation Assay for Inhibitors of Leishmania Mexicana Pyruvate Kinase (AID 945; active = well fitted curve in the direction sought with a large enough effect; an effect the other way counts as inactive or inconclusive;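 note: 0% = DMSO only neutral control wells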)
Chain of Pyruvate kinase (Leishmania mexicana) (Q27686 2-499 E452W): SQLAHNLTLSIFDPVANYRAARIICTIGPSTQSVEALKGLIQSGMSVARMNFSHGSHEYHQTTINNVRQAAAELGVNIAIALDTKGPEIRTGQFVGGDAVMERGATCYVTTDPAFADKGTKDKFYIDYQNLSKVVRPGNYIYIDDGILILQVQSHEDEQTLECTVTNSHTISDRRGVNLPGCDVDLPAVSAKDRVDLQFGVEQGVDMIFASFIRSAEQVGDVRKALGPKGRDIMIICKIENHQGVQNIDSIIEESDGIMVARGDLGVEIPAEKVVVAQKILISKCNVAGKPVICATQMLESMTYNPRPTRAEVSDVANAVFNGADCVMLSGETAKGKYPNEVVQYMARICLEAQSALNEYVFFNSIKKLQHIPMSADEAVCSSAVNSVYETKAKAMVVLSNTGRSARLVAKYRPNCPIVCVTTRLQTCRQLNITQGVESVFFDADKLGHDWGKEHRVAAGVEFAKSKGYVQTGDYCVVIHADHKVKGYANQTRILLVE
Outline: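 Pyruvate kinase activity of E451W LmPYK (0.2 nM) was followed as ATP output after 1 h at room temperature with 0.5 mM PEP and 0.1 mM ADP, detected by PKLight luminescence.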

[14] = molecular target: Pyruvate kinase PKM (Homo sapiens) (UniProt P14618); experiment: qHTS Assay for Activators of Human Muscle Pyruvate Kinase (AID 954; active = well fitted curve in the direction sought with a large enough effect, not every such curve was filed as active;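 note: 0% = uninhibited enzyme and -100% = no enzyme or full thiadiazolimine inhibition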)
Chain of Pyruvate kinase PKM (Homo sapiens) (P14618 whole entry, looked up): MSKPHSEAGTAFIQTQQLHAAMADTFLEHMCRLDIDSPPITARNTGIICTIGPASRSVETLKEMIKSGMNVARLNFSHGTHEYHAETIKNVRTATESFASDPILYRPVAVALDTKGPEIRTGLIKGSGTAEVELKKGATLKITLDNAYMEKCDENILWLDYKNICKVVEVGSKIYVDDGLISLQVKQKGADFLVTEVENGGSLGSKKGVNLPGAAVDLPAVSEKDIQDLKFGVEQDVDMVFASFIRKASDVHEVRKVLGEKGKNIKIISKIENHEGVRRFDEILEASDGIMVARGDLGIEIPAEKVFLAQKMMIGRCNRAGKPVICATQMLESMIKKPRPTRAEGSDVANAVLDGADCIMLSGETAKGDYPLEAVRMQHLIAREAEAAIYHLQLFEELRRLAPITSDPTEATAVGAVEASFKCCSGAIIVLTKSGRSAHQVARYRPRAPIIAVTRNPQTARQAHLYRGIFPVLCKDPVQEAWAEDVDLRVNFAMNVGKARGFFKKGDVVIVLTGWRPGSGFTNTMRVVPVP
Outline: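 Human PKM2 activity is measured as ATP generation, detected by luciferase-coupled luminescence. The enzyme (0.1 nM) acts on 0.5 mM PEP and 0.1 mM ADP for 1 h at ambient temperature; data are normalized to uninhibited and full-inhibition wells.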

[15] = molecular target: Alpha-galactosidase A (Homo sapiens) (UniProt P06280); experiment: Counterscreen for Glucocerebrosidase Inhibitors: qHTS Assay for Human alpha-Galactosidase at pH 4.5 (AID 992; active = well fitted curve in the direction sought with a large enough effect; an effect the other way counts as inactive or inconclusive; note: 0% is about no effect)
Outline: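 Quantitative HTS: compounds tested from 0.7 nM up to 77 uM against 2 nM enzyme with 80 uM 4-MU alpha-D-galactopyranoside. The 20 min room-temperature reaction is stopped with 1M NaOH/1M glycine, pH 10.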

[16] = molecular target: alpha-glucosidase (Oryza sativa, rice) (UniProt Q653V4); experiment: Counterscreen for Glucocerebrosidase Inhibitors: qHTS Assay for Rice alpha-Glucosidase at pH 5.0 (AID 997; active = well fitted curve in the direction sought with a large enough effect; an effect the other way counts as inactive or inconclusive;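 note: 0% = full activity with enzyme and -100% = basal without enzyme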)
Outline: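 Rice alpha-glucosidase (4 nM final) with 400 uM 4-methylumbelliferyl-alpha-D-glucopyranoside in citrate buffer pH 5.0, 20 min at room temperature, stopped at pH 10; fluorescence 365/440 nm, compounds 0.7 nM–77 uM, AC50 from Hill fits.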

[17] = molecular target: Cytochrome P450 3A4 (Homo sapiens) (UniProt P08684); experiment: qHTS Assay for Activators of Cytochrome P450 3A4 (AID 885; active = well fitted curve in the direction sought with a large enough effect; an effect the other way counts as inactive or inconclusive; note: nearly all actives have a fitted effect of over 65% in size)
Chain of Cytochrome P450 3A4 (Homo sapiens) (P08684 whole entry, looked up): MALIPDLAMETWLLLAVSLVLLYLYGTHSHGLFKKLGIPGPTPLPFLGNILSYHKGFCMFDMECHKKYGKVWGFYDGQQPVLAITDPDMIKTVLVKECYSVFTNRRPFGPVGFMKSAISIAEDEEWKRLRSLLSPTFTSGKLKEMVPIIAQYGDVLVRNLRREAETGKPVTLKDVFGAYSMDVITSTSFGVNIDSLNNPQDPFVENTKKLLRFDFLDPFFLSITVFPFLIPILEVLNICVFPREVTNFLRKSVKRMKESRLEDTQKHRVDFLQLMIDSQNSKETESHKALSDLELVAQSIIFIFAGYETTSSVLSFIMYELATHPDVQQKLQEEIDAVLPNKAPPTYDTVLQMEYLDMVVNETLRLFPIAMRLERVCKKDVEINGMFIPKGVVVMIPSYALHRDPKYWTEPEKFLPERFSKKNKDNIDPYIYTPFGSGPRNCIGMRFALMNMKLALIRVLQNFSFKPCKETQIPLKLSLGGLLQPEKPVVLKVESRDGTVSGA
Outline: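 Signal was normalized against complete inhibition by 57 uM ketoconazole. The reaction used 20nM CYP3A4 with 25uM Luciferin-PPXE, 10-min compound preincubation and a 60-min NADPH-supported step at RT.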

[18] = molecular target: Cytochrome P450 2D6 (Homo sapiens) (UniProt P10635); experiment: qHTS Assay for Inhibitors and Substrates of Cytochrome P450 2D6 (AID 891; active = well fitted curve in the direction sought with a large enough effect; an effect the other way counts as inactive or inconclusive; note: potency is the fitted concentration of half-maximal effect; nearly all actives have a fitted effect of over 60% in size)
Chain of Cytochrome P450 2D6 (Homo sapiens) (P10635 whole entry, looked up): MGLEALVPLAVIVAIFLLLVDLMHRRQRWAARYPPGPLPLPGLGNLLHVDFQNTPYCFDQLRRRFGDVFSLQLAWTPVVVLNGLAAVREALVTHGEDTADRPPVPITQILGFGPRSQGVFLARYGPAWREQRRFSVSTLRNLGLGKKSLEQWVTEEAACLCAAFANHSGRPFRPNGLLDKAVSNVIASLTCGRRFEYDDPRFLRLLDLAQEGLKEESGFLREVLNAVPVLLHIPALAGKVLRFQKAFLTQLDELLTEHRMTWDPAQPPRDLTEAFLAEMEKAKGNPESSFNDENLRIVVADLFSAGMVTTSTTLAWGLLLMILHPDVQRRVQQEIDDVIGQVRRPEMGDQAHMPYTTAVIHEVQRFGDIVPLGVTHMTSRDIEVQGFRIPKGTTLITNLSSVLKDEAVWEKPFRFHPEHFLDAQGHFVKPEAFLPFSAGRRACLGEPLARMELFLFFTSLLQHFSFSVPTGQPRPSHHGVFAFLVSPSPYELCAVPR
Outline: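 Human CYP2D6 (5 nM) with 30 uM Luciferin-ME EGE (at Km) in 100 mM KPO4, compound preincubated 10 min, then NADPH regeneration system for 60 min at room temperature. Luciferin read by luminescence; normalized to 1.43 uM quinidine.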

[19] = molecular target: Cytochrome P450 2C19 (Homo sapiens) (UniProt P33261); experiment: qHTS Assay for Inhibitors and Substrates of Cytochrome P450 2C19 (AID 899; active = well fitted curve in the direction sought with a large enough effect; an effect the other way counts as inactive or inconclusive; note: potency is the fitted concentration of half-maximal effect; nearly all actives have a fitted effect of over 60% in size)
Outline: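 Signal comes from luciferase acting on luciferin released by CYP2C19-mediated hydroxylation of Luciferin-H EGE, 10uM (KM). Assay mix: 5nM enzyme, 50mM KPO4; 60 min at 37C with NADPH regeneration. Data normalized against 57uM ketoconazole.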

[20] = at 7.69 µM (top of the series) unless noted

O=[N+]([O-])c1ccc(CSc2ncnc3c2ncn3[C@@H]2O[C@@H](CO)[C@@H](O)[C@H]2O)cc1
inactive: activity change, negative = inhibition [1, 20] -12.2% [at 38 µM] | Potency [2] | activity change, negative = inhibition [3, 20] 11% [at 38 µM] | activity, negative = inhibition [4, 20] 29.7% [at 38 µM] | Potency [5] > 46 µM | Potency [6] > 46 µM | Potency [7] | Potency [8] | outcome [9] | Potency [10] | outcome [11] | Potency [12] | outcome [13] | outcome [14] | outcome [15] | Potency [16]

CC(C)(C)c1ccc([C@@H](O)CCCN2CCC(C(O)(c3ccccc3)c3ccccc3)CC2)cc1
inactive: activity change, negative = inhibition ([1]; at 17.2 µM (top of the series)) 2.82% | activity change, negative = inhibition ([1]; at 38 µM (top of the series)) 6.21% | activity change, negative = inhibition ([3]; at 17.2 µM (top of the series)) -18.2% | activity change, negative = inhibition ([3]; at 38 µM (top of the series)) -0.347% | activity, negative = inhibition ([4]; at 17.2 µM (top of the series)) -5.86% | activity, negative = inhibition ([4]; at 38 µM (top of the series)) 9.55% | Potency [5] > 46 µM and > 20.6 µM | Potency [6] > 46 µM and > 20.6 µM | Potency [7]
2 µM (active) and inactive: Potency [8]

COc1cc(N=Nc2cccc(S(N)(=O)=O)c2)c2ccccc2c1N
inactive: Potency [5] > 46 µM | Potency [6] > 9.22 µM | Potency [7] | Potency [8]

NC(=O)c1ncn([C@@H]2O[C@@H](CO)[C@@H](O)[C@H]2O)n1
inactive: activity change, negative = inhibition [1, 20] 18.3% [at 38 µM] | Potency [2] | activity change, negative = inhibition [3, 20] 17% [at 38 µM] | activity, negative = inhibition [4, 20] -14.5% [at 38 µM] | Potency [5] > 46 µM | Potency [6] > 46 µM | Potency [7] | Potency [8]

CN1C[C@H](c2ccccc2)C(O)([C@]2(c3ccccc3)CN(C)C[C@@H](c3ccccc3)C2=O)[C@H](c2ccccc2)C1 (stereo partly specified)
inactive: activity change, negative = inhibition [1, 20] 0.442% | Potency [2] | activity change, negative = inhibition [3, 20] -6.86% | activity, negative = inhibition [4, 20] 10% | Potency [5] > 46 µM | Potency [6] > 9.22 µM | Potency [7] | Potency [8]

COc1ccc(-c2csc3c2[N+]2=CCC=C2C3=O)cc1
active: Potency [18] 3.16 µM | Potency [19] 3.98 µM
inactive: activity, negative = inhibition [4, 20] -14.9% | Potency [5] > 46 µM | Potency [6] > 9.22 µM | Potency [7] | Potency [8] | Potency [17]

CC(C)/C(=N/[N+](C)(C)C)c1ccccc1
inactive: activity change, negative = inhibition [1, 20] 3.83% | activity change, negative = inhibition [2] -16.2% [at 2.29 µM] | activity change, negative = inhibition [3, 20] -1.16% | activity, negative = inhibition [4, 20] 0.141% | Potency [5] > 46 µM | Potency [6] > 9.22 µM | Potency [7] | Potency [8]

Cc1nc(CN2CCCCC2)c(O)c(=O)[nH]1
inactive: activity change, negative = inhibition [1, 20] -7.91% | Potency [2] | activity change, negative = inhibition [3, 20] 12.6% | activity, negative = inhibition [4, 20] -9.62% | Potency [5] > 46 µM | Potency [6] > 9.22 µM | Potency [7] | Potency [8]

COc1ncc2nc(-c3cc(F)cc(F)c3)c(=O)n(CCc3ccccc3)c2n1
inactive: Potency [5] > 9.22 µM | Potency [6] > 46 µM | Potency [7]

C=C(Br)CN(C)CC(=C)Br
inactive: activity change, negative = inhibition [1, 20] 0.791% | Potency [2] | activity change, negative = inhibition [3, 20] 0.988% | activity, negative = inhibition [4, 20] -0.267% | Potency [5] > 46 µM | Potency [6] > 9.22 µM | Potency [7] | Potency [8]
